The panel holds about 83,000 compounds, 20% with a hit somewhere; the sample as a whole holds those more often.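 Activity criterion: percent growth below 10, measured after cells in 96-well plates were exposed to a single compound concentration for 48 hours.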 A number with no mark means an inactive call. Calls of active or inactive are those of the source.

Some test systems named below: HCT-15 colon; HT29 colon; SNB-75 CNS; SNB-19 CNS; U251 CNS; PC-3 prostate; SK-MEL-5 melanoma; UACC-62 melanoma; LOX IMVI melanoma; SK-MEL-28 melanoma; SK-MEL-2 melanoma; EKVX NSCLC; SN12C renal; UO-31 renal; TK-10 renal; ACHN renal; CAKI-1 renal; A498 renal; CCRF-CEM leukemia; MOLT-4 leukemia.
Holding throughout (assay): NCI-60 one-dose screen, 48 h (100 = growth as untreated, 0 = no growth, -100 = all killed)
What all share (details): 10 µM unless noted

As to `c1ccc(-c2nc3ccccc3[nH]2)c(OCCCCCOc2ccccc2-c2nc3ccccc3[nH]2)c1`, the growth in the test with HCT-15 colon is 58%; with HT29 colon, 74.8%; with SNB-75 CNS, 89.8%; in the test on SNB-19 CNS, 91.7%; with U251 CNS it was 74.5%; with PC-3 prostate, 43.4%. The growth in the test with SK-MEL-5 melanoma was 58.9%; in the test on UACC-62 melanoma it was 59.1%; in the test with LOX IMVI melanoma it was 62%; with SK-MEL-28 melanoma, 45.9%; in the test on SK-MEL-2 melanoma, 85.4%; in the test on EKVX NSCLC, 68.2%. Moreover, the growth with SN12C renal is 63.4%; in the test with UO-31 renal it was 58.6%; in the test on TK-10 renal, 100%; with ACHN renal, 89.4%; in the test with CAKI-1 renal it was 104%; in the test on A498 renal, 71.5%. Further, the growth in the test with CCRF-CEM leukemia was -44.1% (active); in the test with MOLT-4 leukemia, 56.3%.

Turning to `Cc1cccc(NC(=O)Cn2cc(CN3CCN(c4ccnc5cc(Cl)ccc45)CC3)nn2)c1`, the growth was 88.8% in the test on HCT-15 colon; 98.5% in the test with HT29 colon; 75% with SNB-75 CNS; 89.6% in the test on SNB-19 CNS; 93% in the test with U251 CNS; 63.3% in the test with PC-3 prostate. The growth was 68.8% in the test on SK-MEL-5 melanoma; 73% with UACC-62 melanoma; 81.6% with LOX IMVI melanoma; 102% in the test on SK-MEL-28 melanoma; 108% in the test with SK-MEL-2 melanoma; 87.7% in the test on EKVX NSCLC. In addition, the growth with SN12C renal is 93.8%; in the test on UO-31 renal, 65.7%; in the test with TK-10 renal, 102%; in the test on ACHN renal, 82.9%; in the test on CAKI-1 renal, 72.7%; in the test on A498 renal, 84.3%. Moreover, the growth with CCRF-CEM leukemia is -32.9% (active); in the test with MOLT-4 leukemia, 5.76% (active).

Take `C[N+]1=C(/C=C/c2ccccc2Cl)C(C)(C)c2ccccc21`: the growth is 101% with HCT-15 colon; 91.4% in the test with HT29 colon; 95.5% in the test with SNB-75 CNS; 107% with SNB-19 CNS; 84.2% with U251 CNS; 83.5% in the test with PC-3 prostate. The growth was 92.2% in the test on SK-MEL-5 melanoma; 91.9% in the test on UACC-62 melanoma; 85.5% in the test on LOX IMVI melanoma; 103% in the test with SK-MEL-28 melanoma; 109% in the test with SK-MEL-2 melanoma; 96.9% with EKVX NSCLC. The growth with SN12C renal is 103%; with UO-31 renal it was 71.5%; with TK-10 renal it was 114%; with ACHN renal, 110%; in the test with CAKI-1 renal, 89%; in the test with A498 renal it was 87.1%. In addition, the results for the growth in the test with CCRF-CEM leukemia and in the test on MOLT-4 leukemia were 47.1% and 70.3%, respectively.

On to `Nc1ncnc2c1N=C(c1ccc(Cl)cc1)CC(c1cccc(Nc3ccnc4cc(Cl)ccc34)c1)N2` (stereo not given), for which the growth is 21.1% with HCT-15 colon; 36.3% with HT29 colon; 60.4% with SNB-75 CNS; 79.6% in the test with SNB-19 CNS; 50% in the test with U251 CNS; 55.4% with PC-3 prostate. In addition, the growth is 61.9% with SK-MEL-5 melanoma; 81.2% with UACC-62 melanoma; 45.5% in the test on LOX IMVI melanoma; 86.8% in the test with SK-MEL-28 melanoma; 76.6% with SK-MEL-2 melanoma; 59.4% in the test on EKVX NSCLC. Besides, the growth was 67.1% in the test on SN12C renal; 47.2% in the test with UO-31 renal; 117% in the test on TK-10 renal; 84.2% in the test with ACHN renal; 65.7% in the test with CAKI-1 renal; 51.1% with A498 renal. The values for the growth in the test with CCRF-CEM leukemia and with MOLT-4 leukemia were 4% (active) and 12.3%, respectively.

With `O=c1c2ccccc2n(C[C@H]2CO2)c2ccccc12`, the growth with HCT-15 colon is -16.8% (active); with HT29 colon, 2.83% (active); with SNB-75 CNS, -29.4% (active); with SNB-19 CNS, 22.3%; in the test on U251 CNS, -6.13% (active); in the test with PC-3 prostate, 19.2%. Besides, the growth is -80.8% (active) with SK-MEL-5 melanoma; -83.4% (active) in the test on UACC-62 melanoma; -54.3% (active) in the test on LOX IMVI melanoma; 2.83% (active) in the test with SK-MEL-28 melanoma; -64.5% (active) with SK-MEL-2 melanoma; 16.3% with EKVX NSCLC. Further, the growth in the test with SN12C renal was 6.14% (active); in the test with UO-31 renal, -27.5% (active); with TK-10 renal it was 4.13% (active); in the test on ACHN renal, -26.6% (active); in the test on CAKI-1 renal, -9.84% (active); with A498 renal it was 96.1%. Besides, the growth in the test on CCRF-CEM leukemia is 6.9% (active); with MOLT-4 leukemia, 0.563% (active).

Turning to `COc1ccc(C=Nc2c(C(=O)Nc3cccc(Cl)c3C)sc3nc(C)c(C(=O)/C=C/c4ccc(OC)cc4)cc23)cc1`, the growth was 19.6% with HCT-15 colon; 9.21% (active) in the test with HT29 colon; -11.3% (active) in the test with SNB-75 CNS; 11.7% with SNB-19 CNS; 23.6% in the test with U251 CNS; 32.8% in the test with PC-3 prostate. Further, the growth in the test with SK-MEL-5 melanoma was 3.54% (active); in the test on UACC-62 melanoma it was 7.41% (active); in the test with LOX IMVI melanoma, 19%; with SK-MEL-28 melanoma, 38.3%; in the test with SK-MEL-2 melanoma, 42.2%; in the test with EKVX NSCLC it was 43.2%. For the same molecule, the growth with SN12C renal was 21%; in the test on UO-31 renal it was 35.9%; in the test on TK-10 renal it was 36.5%; in the test with ACHN renal, 36.1%; in the test with CAKI-1 renal, 24%; in the test with A498 renal, -4.79% (active). The growth is 19.7% in the test with CCRF-CEM leukemia and 52.2% in the test with MOLT-4 leukemia.

Regarding `Cc1cc(N2CCN(CC(=O)Nc3ccc4c(ccn4Cc4ccccc4)c3)CC2)nc(N2CCOCC2)n1`, the growth in the test on HCT-15 colon is 65.1%; with HT29 colon, 67.3%; in the test with SNB-75 CNS, 88.7%; in the test on SNB-19 CNS, 84.3%; in the test on U251 CNS, 70.8%; with PC-3 prostate it was 57%. For the same molecule, the growth is 83.1% in the test on SK-MEL-5 melanoma; 67.7% with UACC-62 melanoma; 88.2% with LOX IMVI melanoma; 91.4% in the test on SK-MEL-28 melanoma; 93% with SK-MEL-2 melanoma; 74.8% in the test with EKVX NSCLC. Also, the growth was 87% in the test on SN12C renal; 49% in the test on UO-31 renal; 88.2% in the test with TK-10 renal; 100% with ACHN renal; 88% with CAKI-1 renal; 22.9% with A498 renal. For the same molecule, the growth is 5.84% (active) with CCRF-CEM leukemia and 77.8% in the test with MOLT-4 leukemia.

As for `O=C(Cc1ccc(/C=C/C(=O)c2ncc[nH]2)cc1)Nc1cc(F)c(F)c(F)c1`, the growth in the test on HCT-15 colon is 11.9%; in the test on HT29 colon it was 18.1%; in the test on SNB-75 CNS, 44.8%; in the test on SNB-19 CNS, 43.4%; with U251 CNS, 8.91% (active); in the test with PC-3 prostate, 48.2%. In addition, the growth was 97.7% in the test with SK-MEL-5 melanoma; 74.5% in the test with UACC-62 melanoma; -3.1% (active) with LOX IMVI melanoma; 103% with SK-MEL-28 melanoma; 114% in the test with SK-MEL-2 melanoma; 92.7% in the test with EKVX NSCLC. Besides, the growth was 56.2% in the test on SN12C renal; 46.7% with UO-31 renal; 87.5% in the test on TK-10 renal; 93.2% in the test with ACHN renal; 56.2% in the test on CAKI-1 renal; 84.8% with A498 renal. Moreover, the values for the growth with CCRF-CEM leukemia and with MOLT-4 leukemia were 20.3% and 26.7%, respectively.

For the origin of these results see PubChem BioAssay (NCI).
